Test results reported in PubChem BioAssay AID504651 (National Center for Advancing Translational Sciences (NCATS), 2011).
Out of some 360,000 compounds screened, about 130 (0.036%) were called active. No stated cut-off is given here; in the data, active means potentiation above about 30%; inactive means the rest. Only a selection was taken, and actives are over-represented in it overall.

target: D(1A) dopamine receptor (Homo sapiens) (UniProt P21728); test: Potentiators of Human D1 Dopamine Receptor: qHTS; details: HEK293 TREx D1 cells, calcium flux, dopamine EC20 potentiation; at 10 µM; hits give high values; further: 0% is about no effect
Sequence (P21728 whole entry, looked up): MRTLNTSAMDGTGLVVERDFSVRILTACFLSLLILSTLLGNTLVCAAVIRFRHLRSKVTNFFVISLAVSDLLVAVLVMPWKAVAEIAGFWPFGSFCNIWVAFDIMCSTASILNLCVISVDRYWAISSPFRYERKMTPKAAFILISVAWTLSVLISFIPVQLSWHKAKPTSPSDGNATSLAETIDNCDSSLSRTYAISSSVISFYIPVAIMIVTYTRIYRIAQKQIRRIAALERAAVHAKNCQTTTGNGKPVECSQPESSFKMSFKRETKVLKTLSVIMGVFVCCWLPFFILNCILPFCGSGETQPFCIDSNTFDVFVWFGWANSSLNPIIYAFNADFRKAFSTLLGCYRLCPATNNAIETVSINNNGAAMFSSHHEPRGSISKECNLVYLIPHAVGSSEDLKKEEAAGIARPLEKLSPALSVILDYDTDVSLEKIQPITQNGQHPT

potentiation, inactive:
CCS(=O)(=O)c1nc(S(=O)(=O)c2ccc(C)cc2)c(NCc2ccc(Cl)cc2)s1 -2.95%, CCOC(=O)c1c(NC(=O)/C=C/c2ccc(OC)cc2)sc2c1CCC(C)C2 (configuration not stated) 0.15%, N#CN1CCC(NS(=O)(=O)c2cccc(F)c2)C1 (configuration not stated) -6.75%, CCOc1ccc(OCC)c(NC(=O)c2c(C)nn(-c3ccccc3)c2-n2cccc2)c1 -0.5%, CCN(CCCNC(=O)Cn1ncc2c3ccccc3n(C)c2c1=O)Cc1ccccc1 -1.8%, CCOc1ccc(C2CC(=O)c3c([nH]c(C(=O)OCc4ccccc4)c3C)C2)cc1 (configuration not stated) -3.65%, O=C1Cc2cc(S(=O)(=O)Nc3ccc(OC(F)(F)F)cc3)cc3c2N1CCC3 1.65%, Cc1ccc(NC(=O)C2CCN(S(=O)(=O)c3cc(-c4noc(C)n4)ccc3C)CC2)c(C)c1 -4.05%, O=C(c1cnn(-c2ccc(F)cc2)c1-n1cccc1)N1CCN(c2ccc(F)cc2)CC1 -1.95%, CCc1ccc(N2C(=O)CN(S(=O)(=O)CC)CC2(C)C(=O)NC2CCCCC2)cc1 (configuration not stated) -0.1%, CC(C)CNc1ncnc2c1nnn2C 2.3%, O=C(CSc1n[nH]c(-c2ccccc2)n1)N1CCCCC1 2.7%, Cc1ccc(Cn2ncc3c4sc(C)cc4n(C)c3c2=O)c(C)c1 0.9%, CCC1=Nc2cc(C(=O)NCCCOC(C)C)ccc2Sc2ccc(C)cc21 3.75%, Cc1cc2c(cc1S(=O)(=O)CCC(=O)Nc1ccc(OC(F)(F)F)cc1)OCC(=O)N2 -3.35%, Cc1c(C(=O)Nc2cccc(Cl)c2)oc2ccc(S(=O)(=O)N3CCOCC3)cc12 -2.25%, CCc1ccc(NS(=O)(=O)c2ccc3[nH]cc(C(=O)NCCc4cccc(C)c4)c(=O)c3c2)cc1 2.6%, Cc1ccc(-n2ncc(C(=O)N(C)Cc3ccccc3)c2-n2cccc2)cc1 -0.5%, Cc1ccc(CN2COc3cc(C)c4c(oc(=O)c5ccccc54)c3C2)cc1 -0.2%, CCCCn1c(=O)c2oc3ccccc3c2n(CC(=O)Nc2ccccc2OC)c1=O 1.65%, Cc1cccc(C(=O)N2c3nc(-c4ccco4)nn3C3(CCCCC3)[C@@H]3CCCC[C@@H]32)c1 -0.1%, Cc1cc(F)ccc1NC1(c2ccccc2)C(=O)c2ccccc2C1=O -5.75%, Cc1ccccc1C(=O)Nc1nnc(S(=O)(=O)N(C)c2ccc(Cl)cc2)s1 -0.45%, COc1cccc(C(=O)Nc2ccc(-c3cc(C(F)(F)F)nn3-c3ccccc3)cc2)c1 -4.85%, CCOC(=O)c1c(C)n(S(=O)(=O)c2ccc(C)cc2C)c2ccc(NS(=O)(=O)c3ccc(C)cc3C)cc12 -1.05%, COc1ccc(CCNc2nc(-c3ccc(Cl)cc3)cc(C(F)(F)F)n2)cc1OC 0.65%, Cc1cc2c(s1)c1cnn(Cc3cc(F)c(Cl)cc3Cl)c(=O)c1n2C -0.95%, Cc1ccc(S(=O)(=O)N2CCC(C(=O)Nc3cc(C)ccc3C)CC2)cc1 -2.85%, Cc1ccc(CNC(=O)CCc2c(C)nc3c(c(C)nn3-c3ccccc3)c2C)cc1 -2.25%, COc1ccc(N2CCN(S(=O)(=O)CCNC(=O)C(c3ccccc3)c3ccccc3)CC2)cc1 -0.4%, COC(=O)c1c(NC(=O)C(C)Oc2ccc(Cl)c(C)c2)sc(C)c1C (configuration not stated) 0.65%, COc1cccc(-c2nnc(SCC(=O)N3CCC(C)CC3)o2)c1 -1.7%, Cc1ccccc1CNC(=O)CCc1cn(Cc2ccccc2C)c2ccccc12 -5.7%, Cc1ccc(C)c(Cn2c(C(=O)O)c(CNCc3cccs3)c3ccccc32)c1 19.9%, COc1ccc(Cc2nc3ccc(C(=O)NCc4ccccc4C)cc3o2)cc1 -2.05%, O=C(Cc1ccc(Cl)cc1)NCC(c1cccs1)S(=O)(=O)c1ccc(Cl)cc1 (configuration not stated) -0.5%, CC(=O)c1ccc(NC(=O)CSc2nc(-c3ccccc3F)nc3c2c(=O)n(C)c(=O)n3C)cc1 -0.45%, CCSc1nnc(NC(=O)c2cc(=O)c3cc(C)c(C)cc3o2)s1 0.15%, COC(=O)c1ccccc1NC(=O)c1ccc(C#N)cc1 3.5%, O=C(Cn1c(=O)n(Cc2cccs2)c(=O)c2cccnc21)Nc1ccc(F)cc1 -2.6%, COc1ccc(-c2cccc(NS(=O)(=O)c3cc(C)c(OC)c(C)c3C)c2)nn1 -2.1%, Cc1ccc(SCC(=O)Nc2ccc3oc(-c4ccccc4C)nc3c2)cc1 -0.2%
